Columns and labels:
Assay in all cases: DAPPL (digital affinity profiling via proximity ligation, sequencing); 10 mM Tris-HCl pH 7.5, 50 mM NaCl, 1 mM DTT, 4% glycerol, room temperature, 30 min; GST-TFs on glutathione beads, 16-mer random dsDNA library, 0.1% formaldehyde crosslink after washing; high values mean tight binding
FEV = target: T1, FEV (Homo sapiens, UniProt Q99581 1-238); settings: protein: recombinant; tags: N-terminal GST; dsDNA, one strand shown
T1 sequence: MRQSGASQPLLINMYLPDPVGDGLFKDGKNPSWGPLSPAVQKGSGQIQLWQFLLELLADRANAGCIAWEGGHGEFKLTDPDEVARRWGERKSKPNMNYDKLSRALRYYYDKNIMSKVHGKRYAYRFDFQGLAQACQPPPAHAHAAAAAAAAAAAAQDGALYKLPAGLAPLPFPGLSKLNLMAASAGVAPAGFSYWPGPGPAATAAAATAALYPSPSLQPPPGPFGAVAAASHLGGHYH
Outline: (§1)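 Pools were built from human transcription factors expressed in yeast as GST fusions, captured on glutathione beads and DNA-barcoded, along with a tag-only sample. Incubation with 200 nmole of a 16-mer random double-stranded DNA library lasted 30 min at room temperature in Tris/NaCl/DTT/glycerol buffer, and was followed by washing, 0.1% formaldehyde crosslinking, proximity ligation, PCR amplification and Illumina NextSeq500 sequencing. Binding signal is the quotient of each hexamer's read frequency for a factor and its frequency for the tag-only sample.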

ETV5 = ETV5 (Homo sapiens, UniProt P41161 1-510); settings: protein: recombinant; tags: N-terminal GST; dsDNA, one strand shown
Chain of ETV5 (P41161 whole entry): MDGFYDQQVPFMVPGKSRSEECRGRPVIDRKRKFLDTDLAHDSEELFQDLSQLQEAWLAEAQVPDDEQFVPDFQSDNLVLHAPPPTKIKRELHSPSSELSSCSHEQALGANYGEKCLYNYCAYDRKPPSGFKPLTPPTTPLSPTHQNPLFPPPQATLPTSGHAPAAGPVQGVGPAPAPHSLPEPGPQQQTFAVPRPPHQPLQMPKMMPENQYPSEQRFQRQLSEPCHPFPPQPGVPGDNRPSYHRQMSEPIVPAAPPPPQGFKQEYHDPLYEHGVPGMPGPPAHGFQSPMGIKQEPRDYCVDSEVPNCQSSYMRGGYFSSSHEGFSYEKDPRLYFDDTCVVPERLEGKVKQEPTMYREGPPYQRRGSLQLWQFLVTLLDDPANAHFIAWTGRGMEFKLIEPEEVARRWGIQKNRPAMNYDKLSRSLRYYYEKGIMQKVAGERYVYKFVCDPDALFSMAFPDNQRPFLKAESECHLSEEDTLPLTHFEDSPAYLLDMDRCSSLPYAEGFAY
Outline: as §1

HSF1 = HSF1 (Homo sapiens, UniProt Q00613 1-529); settings: protein: recombinant; tags: N-terminal GST; chain copies: 3; dsDNA, one strand shown
Chain of HSF1 (Q00613 whole entry): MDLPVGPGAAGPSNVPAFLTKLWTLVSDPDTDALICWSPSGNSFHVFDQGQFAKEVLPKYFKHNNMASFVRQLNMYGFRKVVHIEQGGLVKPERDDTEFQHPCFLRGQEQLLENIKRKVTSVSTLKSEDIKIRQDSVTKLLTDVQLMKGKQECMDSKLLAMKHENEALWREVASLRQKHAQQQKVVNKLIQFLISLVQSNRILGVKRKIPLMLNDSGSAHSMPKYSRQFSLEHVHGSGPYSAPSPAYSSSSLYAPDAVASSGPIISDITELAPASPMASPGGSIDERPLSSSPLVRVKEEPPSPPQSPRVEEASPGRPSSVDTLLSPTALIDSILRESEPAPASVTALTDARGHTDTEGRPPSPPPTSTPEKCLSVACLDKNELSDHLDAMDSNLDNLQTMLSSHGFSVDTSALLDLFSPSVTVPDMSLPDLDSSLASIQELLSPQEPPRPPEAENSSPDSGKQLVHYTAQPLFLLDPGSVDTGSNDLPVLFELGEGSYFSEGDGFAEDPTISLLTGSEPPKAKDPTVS
Outline: as §1

SPIC = target: T2, SPIC (Homo sapiens, UniProt Q8N5J4 1-248); settings: protein: recombinant; tags: N-terminal GST; dsDNA, one strand shown
T2 sequence: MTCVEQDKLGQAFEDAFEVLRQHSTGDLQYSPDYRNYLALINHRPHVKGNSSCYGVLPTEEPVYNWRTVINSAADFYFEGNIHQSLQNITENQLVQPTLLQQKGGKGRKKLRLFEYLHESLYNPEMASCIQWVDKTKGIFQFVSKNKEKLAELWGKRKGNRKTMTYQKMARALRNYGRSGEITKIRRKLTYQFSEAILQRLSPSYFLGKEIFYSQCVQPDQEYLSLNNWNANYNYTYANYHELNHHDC
Outline: as §1

ELF4 = ELF4 (Homo sapiens, UniProt Q99607 1-663); settings: protein: recombinant; tags: N-terminal GST; dsDNA, one strand shown
Chain of ELF4 (Q99607 whole entry): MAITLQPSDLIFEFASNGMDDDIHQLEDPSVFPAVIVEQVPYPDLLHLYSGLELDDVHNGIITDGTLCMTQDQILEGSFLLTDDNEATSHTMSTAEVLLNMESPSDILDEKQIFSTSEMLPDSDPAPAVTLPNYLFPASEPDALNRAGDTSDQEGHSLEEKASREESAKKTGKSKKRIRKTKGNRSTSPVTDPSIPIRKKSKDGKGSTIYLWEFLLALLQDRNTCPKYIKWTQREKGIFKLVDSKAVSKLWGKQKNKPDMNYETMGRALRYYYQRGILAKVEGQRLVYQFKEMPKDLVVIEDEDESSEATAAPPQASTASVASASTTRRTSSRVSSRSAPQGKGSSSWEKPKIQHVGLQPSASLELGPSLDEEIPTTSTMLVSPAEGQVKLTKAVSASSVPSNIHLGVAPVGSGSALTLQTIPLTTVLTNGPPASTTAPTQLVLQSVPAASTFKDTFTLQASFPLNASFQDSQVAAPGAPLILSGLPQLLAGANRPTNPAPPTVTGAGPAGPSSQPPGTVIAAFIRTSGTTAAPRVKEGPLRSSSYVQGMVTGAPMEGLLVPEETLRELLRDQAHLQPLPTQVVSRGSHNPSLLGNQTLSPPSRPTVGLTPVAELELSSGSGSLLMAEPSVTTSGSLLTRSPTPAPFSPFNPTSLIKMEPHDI
Outline: as §1

ELK4 = target: T3, ELK4 (Homo sapiens, UniProt P28324-2 1-405); settings: protein: recombinant; tags: N-terminal GST; dsDNA, one strand shown
T3 sequence: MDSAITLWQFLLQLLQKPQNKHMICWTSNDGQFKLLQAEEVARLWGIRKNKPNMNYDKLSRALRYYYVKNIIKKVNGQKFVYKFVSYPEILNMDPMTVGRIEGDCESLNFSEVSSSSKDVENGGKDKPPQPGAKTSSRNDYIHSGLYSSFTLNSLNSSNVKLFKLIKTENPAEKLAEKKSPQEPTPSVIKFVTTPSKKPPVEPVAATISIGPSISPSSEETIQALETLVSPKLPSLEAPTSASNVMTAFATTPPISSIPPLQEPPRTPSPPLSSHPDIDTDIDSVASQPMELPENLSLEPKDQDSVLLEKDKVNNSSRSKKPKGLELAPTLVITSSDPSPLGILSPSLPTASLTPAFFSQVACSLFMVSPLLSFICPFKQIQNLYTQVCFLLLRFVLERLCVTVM
Outline: as §1

ETV2 = target: T4, ETV2 (Homo sapiens, UniProt O00321 1-342); settings: protein: recombinant; tags: N-terminal GST; dsDNA, one strand shown
T4 sequence: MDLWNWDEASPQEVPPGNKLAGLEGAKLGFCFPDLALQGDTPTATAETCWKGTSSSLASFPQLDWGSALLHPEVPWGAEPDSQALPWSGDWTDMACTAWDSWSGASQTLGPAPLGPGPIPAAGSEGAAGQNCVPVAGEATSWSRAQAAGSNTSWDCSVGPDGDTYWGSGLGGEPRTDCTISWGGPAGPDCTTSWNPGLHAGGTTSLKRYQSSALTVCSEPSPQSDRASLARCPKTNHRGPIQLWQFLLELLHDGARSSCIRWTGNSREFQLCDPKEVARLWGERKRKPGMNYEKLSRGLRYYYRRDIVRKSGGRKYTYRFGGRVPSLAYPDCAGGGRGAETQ
Outline: as §1

ELF3 = target: T5, ELF3 (Homo sapiens, UniProt P78545 1-371); settings: protein: recombinant; tags: N-terminal GST; dsDNA, one strand shown
T5 sequence: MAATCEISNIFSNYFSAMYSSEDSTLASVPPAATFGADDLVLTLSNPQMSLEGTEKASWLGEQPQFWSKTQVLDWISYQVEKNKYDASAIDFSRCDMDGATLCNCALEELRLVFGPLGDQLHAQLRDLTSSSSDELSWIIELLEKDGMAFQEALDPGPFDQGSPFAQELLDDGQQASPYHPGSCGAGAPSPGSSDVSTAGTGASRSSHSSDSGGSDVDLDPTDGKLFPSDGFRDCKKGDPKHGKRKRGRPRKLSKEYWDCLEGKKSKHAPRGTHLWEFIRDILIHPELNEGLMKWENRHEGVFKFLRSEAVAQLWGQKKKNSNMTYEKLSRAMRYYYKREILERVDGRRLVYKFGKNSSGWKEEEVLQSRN
Outline: as §1

CRX = CRX (Homo sapiens, UniProt O43186 1-299); settings: protein: recombinant; tags: N-terminal GST; dsDNA, one strand shown
Chain of CRX (O43186 whole entry): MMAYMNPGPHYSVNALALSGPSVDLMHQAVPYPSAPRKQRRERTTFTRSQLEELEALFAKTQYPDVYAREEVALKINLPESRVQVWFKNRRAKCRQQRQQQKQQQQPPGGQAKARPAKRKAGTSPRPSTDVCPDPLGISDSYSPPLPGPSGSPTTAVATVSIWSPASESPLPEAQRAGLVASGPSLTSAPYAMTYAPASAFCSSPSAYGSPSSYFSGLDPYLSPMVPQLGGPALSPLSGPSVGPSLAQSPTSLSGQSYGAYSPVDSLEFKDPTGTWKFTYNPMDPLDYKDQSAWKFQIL
Outline: as §1

ETV1 = ETV1 (Homo sapiens, UniProt P50549 1-477); settings: protein: recombinant; tags: N-terminal GST; dsDNA, one strand shown
Chain of ETV1 (P50549 whole entry): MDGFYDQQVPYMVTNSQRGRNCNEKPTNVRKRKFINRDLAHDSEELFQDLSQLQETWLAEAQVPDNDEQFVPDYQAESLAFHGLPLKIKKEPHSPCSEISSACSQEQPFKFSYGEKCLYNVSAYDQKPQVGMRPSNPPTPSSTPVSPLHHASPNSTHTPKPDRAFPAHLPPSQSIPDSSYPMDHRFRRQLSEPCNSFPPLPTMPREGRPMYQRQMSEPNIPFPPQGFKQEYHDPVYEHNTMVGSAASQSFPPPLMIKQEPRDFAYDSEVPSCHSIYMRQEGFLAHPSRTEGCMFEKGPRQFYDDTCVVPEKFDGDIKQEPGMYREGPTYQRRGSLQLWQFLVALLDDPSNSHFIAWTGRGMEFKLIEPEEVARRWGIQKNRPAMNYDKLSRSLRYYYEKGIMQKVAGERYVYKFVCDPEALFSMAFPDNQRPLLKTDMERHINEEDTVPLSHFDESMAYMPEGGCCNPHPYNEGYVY
Outline: as §1

ERF = target: T6, ERF (Homo sapiens, UniProt P50548 1-548); settings: protein: recombinant; tags: N-terminal GST; dsDNA, one strand shown
T6 sequence: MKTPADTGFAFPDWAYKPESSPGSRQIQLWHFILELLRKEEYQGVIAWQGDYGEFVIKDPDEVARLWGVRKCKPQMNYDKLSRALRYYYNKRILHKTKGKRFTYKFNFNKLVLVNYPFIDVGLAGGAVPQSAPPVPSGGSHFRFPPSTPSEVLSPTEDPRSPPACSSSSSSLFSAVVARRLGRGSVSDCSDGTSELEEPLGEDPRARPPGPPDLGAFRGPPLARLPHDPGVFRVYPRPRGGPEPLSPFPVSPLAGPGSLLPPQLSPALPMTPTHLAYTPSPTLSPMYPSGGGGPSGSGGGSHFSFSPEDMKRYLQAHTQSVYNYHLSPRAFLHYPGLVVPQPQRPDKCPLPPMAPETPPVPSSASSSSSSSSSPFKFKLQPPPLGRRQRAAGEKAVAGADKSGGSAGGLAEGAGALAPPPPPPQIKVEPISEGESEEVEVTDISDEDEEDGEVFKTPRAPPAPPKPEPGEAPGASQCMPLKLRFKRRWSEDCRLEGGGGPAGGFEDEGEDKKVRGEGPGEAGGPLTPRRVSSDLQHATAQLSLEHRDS
Outline: as §1

ETV3L = target: T7, ETV3L (Homo sapiens, UniProt Q6ZN32 1-361); settings: protein: recombinant; tags: N-terminal GST; dsDNA, one strand shown
T7 sequence: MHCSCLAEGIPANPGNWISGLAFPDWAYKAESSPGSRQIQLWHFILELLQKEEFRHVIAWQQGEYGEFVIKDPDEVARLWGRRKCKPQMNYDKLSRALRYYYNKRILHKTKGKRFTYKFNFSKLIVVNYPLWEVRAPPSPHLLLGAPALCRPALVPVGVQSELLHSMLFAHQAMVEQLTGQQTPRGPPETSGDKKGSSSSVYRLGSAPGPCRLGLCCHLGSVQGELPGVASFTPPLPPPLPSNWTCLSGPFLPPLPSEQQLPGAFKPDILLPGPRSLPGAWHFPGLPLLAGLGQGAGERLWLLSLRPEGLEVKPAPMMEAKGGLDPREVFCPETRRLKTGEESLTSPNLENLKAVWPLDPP
Outline: as §1

ETS2 = target: T8, ETS2 (Homo sapiens, UniProt P15036 1-469); settings: protein: recombinant; tags: N-terminal GST; dsDNA, one strand shown
T8 sequence: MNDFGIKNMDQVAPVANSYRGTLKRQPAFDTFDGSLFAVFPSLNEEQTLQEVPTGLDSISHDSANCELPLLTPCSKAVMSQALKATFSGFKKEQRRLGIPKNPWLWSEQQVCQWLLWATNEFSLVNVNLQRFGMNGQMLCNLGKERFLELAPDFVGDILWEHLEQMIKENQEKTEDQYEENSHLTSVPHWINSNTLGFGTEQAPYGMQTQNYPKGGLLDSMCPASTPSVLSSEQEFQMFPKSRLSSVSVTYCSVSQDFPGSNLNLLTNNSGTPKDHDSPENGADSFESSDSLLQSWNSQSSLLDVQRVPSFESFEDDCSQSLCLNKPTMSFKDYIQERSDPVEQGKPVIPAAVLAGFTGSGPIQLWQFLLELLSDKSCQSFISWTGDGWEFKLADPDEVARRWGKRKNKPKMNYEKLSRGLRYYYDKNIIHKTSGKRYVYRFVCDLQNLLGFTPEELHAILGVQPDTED
Outline: as §1

SPDEF = target: T9, SPDEF (Homo sapiens, UniProt O95238 1-335); settings: protein: recombinant; tags: N-terminal GST; dsDNA, one strand shown
T9 sequence: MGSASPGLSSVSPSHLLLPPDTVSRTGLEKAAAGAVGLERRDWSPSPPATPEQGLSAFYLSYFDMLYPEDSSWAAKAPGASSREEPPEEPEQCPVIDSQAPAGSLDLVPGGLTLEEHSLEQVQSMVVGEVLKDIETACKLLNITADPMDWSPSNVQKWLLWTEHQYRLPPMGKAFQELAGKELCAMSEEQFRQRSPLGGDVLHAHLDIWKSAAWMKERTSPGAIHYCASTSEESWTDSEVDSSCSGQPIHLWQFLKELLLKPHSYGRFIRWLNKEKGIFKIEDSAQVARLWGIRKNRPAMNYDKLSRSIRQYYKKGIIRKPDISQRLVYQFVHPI
Outline: as §1

ETV7 = target: T10, ETV7 (Homo sapiens, UniProt Q9Y603 1-341); settings: protein: recombinant; tags: N-terminal GST; dsDNA, one strand shown
T10 sequence: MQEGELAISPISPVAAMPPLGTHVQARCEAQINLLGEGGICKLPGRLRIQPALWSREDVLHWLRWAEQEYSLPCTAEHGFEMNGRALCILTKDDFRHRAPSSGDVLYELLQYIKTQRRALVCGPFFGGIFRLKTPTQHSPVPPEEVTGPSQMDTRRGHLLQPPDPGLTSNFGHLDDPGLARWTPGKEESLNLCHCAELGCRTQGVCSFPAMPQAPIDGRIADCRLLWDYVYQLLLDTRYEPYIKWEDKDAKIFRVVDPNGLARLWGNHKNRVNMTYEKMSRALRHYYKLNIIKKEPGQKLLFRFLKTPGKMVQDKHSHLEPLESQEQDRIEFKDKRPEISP
Outline: as §1

ELF5 = target: T11, ELF5 (Homo sapiens, UniProt Q9UKW6-2 1-255); settings: protein: recombinant; tags: N-terminal GST; dsDNA, one strand shown
T11 sequence: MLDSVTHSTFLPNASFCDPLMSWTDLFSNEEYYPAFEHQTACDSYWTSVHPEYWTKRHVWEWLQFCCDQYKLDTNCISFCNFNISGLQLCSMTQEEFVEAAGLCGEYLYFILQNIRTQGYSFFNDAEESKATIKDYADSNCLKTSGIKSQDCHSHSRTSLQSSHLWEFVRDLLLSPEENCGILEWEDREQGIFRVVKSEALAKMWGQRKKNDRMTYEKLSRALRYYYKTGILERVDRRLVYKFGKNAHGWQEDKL
Outline: as §1

ETV3 = target: T12, ETV3 (Homo sapiens, UniProt P41162-2 1-143); settings: protein: recombinant; tags: N-terminal GST; dsDNA, one strand shown
T12 sequence: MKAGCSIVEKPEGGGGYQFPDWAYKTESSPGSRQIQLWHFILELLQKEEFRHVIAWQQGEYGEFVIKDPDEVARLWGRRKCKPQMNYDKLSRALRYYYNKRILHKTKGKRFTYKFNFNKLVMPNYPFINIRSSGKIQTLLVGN
Outline: as §1

ETV6 = ETV6 (Homo sapiens, UniProt P41212 1-452); settings: protein: recombinant; tags: N-terminal GST; dsDNA, one strand shown
Chain of ETV6 (P41212 whole entry): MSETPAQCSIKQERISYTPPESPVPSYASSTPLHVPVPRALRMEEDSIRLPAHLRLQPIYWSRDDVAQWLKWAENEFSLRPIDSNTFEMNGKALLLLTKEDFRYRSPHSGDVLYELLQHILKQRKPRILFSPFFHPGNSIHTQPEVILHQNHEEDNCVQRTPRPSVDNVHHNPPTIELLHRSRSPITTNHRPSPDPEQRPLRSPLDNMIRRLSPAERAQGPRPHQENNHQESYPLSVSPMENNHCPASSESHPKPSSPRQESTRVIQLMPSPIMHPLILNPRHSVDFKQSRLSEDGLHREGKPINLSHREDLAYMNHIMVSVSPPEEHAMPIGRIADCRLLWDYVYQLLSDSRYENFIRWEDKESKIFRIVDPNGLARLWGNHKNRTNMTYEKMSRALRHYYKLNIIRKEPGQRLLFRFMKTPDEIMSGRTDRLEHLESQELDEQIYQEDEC
Outline: as §1

Sequence | binding signal (FEV) | binding signal (ETV5) | binding signal (HSF1) | binding signal (SPIC) | binding signal (ELF4) | binding signal (ELK4) | binding signal (ETV2) | binding signal (ELF3) | binding signal (CRX) | binding signal (ETV1) | binding signal (ERF) | binding signal (ETV3L) | binding signal (ETS2) | binding signal (SPDEF) | binding signal (ETV7) | binding signal (ELF5) | binding signal (ETV3) | binding signal (ETV6)
TATGTA | 1.28 fold enrichment (6-mer frequency, TF over GST control) | 1.25 fold enrichment (6-mer frequency, TF over GST control) | 1.28 fold enrichment (6-mer frequency, TF over GST control) | 1.26 fold enrichment (6-mer frequency, TF over GST control) | 1.38 fold enrichment (6-mer frequency, TF over GST control) | 1.39 fold enrichment (6-mer frequency, TF over GST control) | 1.23 fold enrichment (6-mer frequency, TF over GST control) | 1.52 fold enrichment (6-mer frequency, TF over GST control) | 1.51 fold enrichment (6-mer frequency, TF over GST control) | 1.3 fold enrichment (6-mer frequency, TF over GST control) | 1.36 fold enrichment (6-mer frequency, TF over GST control) | 1.29 fold enrichment (6-mer frequency, TF over GST control) | 1.38 fold enrichment (6-mer frequency, TF over GST control) | 1.35 fold enrichment (6-mer frequency, TF over GST control) | 1.35 fold enrichment (6-mer frequency, TF over GST control) | 1.26 fold enrichment (6-mer frequency, TF over GST control) | 1.25 fold enrichment (6-mer frequency, TF over GST control) | 1.28 fold enrichment (6-mer frequency, TF over GST control)
GCTCCA | 1.22 fold enrichment (6-mer frequency, TF over GST control) | 1.23 fold enrichment (6-mer frequency, TF over GST control) | 1.16 fold enrichment (6-mer frequency, TF over GST control) | 1.08 fold enrichment (6-mer frequency, TF over GST control) | 1.22 fold enrichment (6-mer frequency, TF over GST control) | 1.24 fold enrichment (6-mer frequency, TF over GST control) | 1.29 fold enrichment (6-mer frequency, TF over GST control) | 1.21 fold enrichment (6-mer frequency, TF over GST control) | 1.01 fold enrichment (6-mer frequency, TF over GST control) | 1.12 fold enrichment (6-mer frequency, TF over GST control) | 1.26 fold enrichment (6-mer frequency, TF over GST control) | 1.26 fold enrichment (6-mer frequency, TF over GST control) | 1.21 fold enrichment (6-mer frequency, TF over GST control) | 1.19 fold enrichment (6-mer frequency, TF over GST control) | 1.19 fold enrichment (6-mer frequency, TF over GST control) | 1.09 fold enrichment (6-mer frequency, TF over GST control) | 1.14 fold enrichment (6-mer frequency, TF over GST control) | 1.1 fold enrichment (6-mer frequency, TF over GST control)
